Results on ten molecules are retold here after PubChem BioAssay (NCI).

About 83,000 compounds went through this panel and 20% of them were active in at least one assay; those are over-represented in the sample as a whole.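 96-well plates, one dose, 48 hours. Percent growth reported; active if below 10.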 Values without a mark were called inactive. The source made the active and inactive calls.

Some test systems named below: RPMI-8226 leukemia; OVCAR-8 ovarian; OVCAR-5 ovarian; OVCAR-4 ovarian; SK-OV-3 ovarian; OVCAR-3 ovarian; HS 578T breast; NCI/ADR-RES ovarian; T-47D breast; BT-549 breast; MDA-MB-435 melanoma; SW-620 colon; MCF7 breast; HCC-2998 colon; KM12 colon; IGROV1 ovarian; HCT-116 colon.
What all share (assay): NCI-60 one-dose screen, 48 h (100 = growth as untreated, 0 = no growth, -100 = all killed)
Holding throughout (details): 10 µM unless noted

In the case of `CCOP1(=O)CC(C)=C(Cl)C(P(=O)(O)O)C1` (stereo not drawn), the growth with RPMI-8226 leukemia is 81.9%; in the assay with OVCAR-8 ovarian it was 91.8%; in the assay with OVCAR-5 ovarian, 94.8%; with OVCAR-4 ovarian, 94.5%; in the assay with SK-OV-3 ovarian it was 110%; in the assay on OVCAR-3 ovarian, 113%. Moreover, the growth was 107% with HS 578T breast; 96.1% with NCI/ADR-RES ovarian; 98.6% in the assay on T-47D breast; 97.4% with BT-549 breast; 107% in the assay on MDA-MB-435 melanoma; 110% with SW-620 colon. Moreover, the values for the growth in the assay with MCF7 breast, in the assay with HCC-2998 colon and with KM12 colon were 109%, 94.4% and 105%, respectively.

As for `O=C1C(Cl)=C(SC2=NCCN2)C(=O)c2ccccc21`, the growth in the assay on OVCAR-8 ovarian is 65.8%; in the assay with OVCAR-5 ovarian, 97.4%; in the assay on OVCAR-4 ovarian, 80.5%; with SK-OV-3 ovarian it was 93.5%; in the assay on IGROV1 ovarian, 49.9%; in the assay with OVCAR-3 ovarian, 46.8%. Moreover, the growth was 93.1% with HS 578T breast; 86.8% with NCI/ADR-RES ovarian; 49.7% with T-47D breast; 90.3% with BT-549 breast; 62.7% in the assay with MDA-MB-435 melanoma; 95.6% with SW-620 colon. In addition, the growth was 61.1% with MCF7 breast, 65% with HCT-116 colon, 106% in the assay on HCC-2998 colon and 75.5% in the assay with KM12 colon.

Regarding `Cc1c(C(N)=O)sc2c1c(=O)n(Cc1ccccc1)c1nnc(S(C)(=O)=O)n21`, the growth in the assay with OVCAR-5 ovarian is 135%; in the assay on OVCAR-4 ovarian, 64.5%; in the assay with SK-OV-3 ovarian it was 103%; in the assay with IGROV1 ovarian, 106%; with OVCAR-3 ovarian, 79.6%; in the assay with HS 578T breast, 87.5%. For the same molecule, the growth with NCI/ADR-RES ovarian is 100%; in the assay on T-47D breast it was 89.4%; in the assay on BT-549 breast, 78.9%; in the assay on MDA-MB-435 melanoma, 81.7%; in the assay with SW-620 colon, 94.3%; in the assay with MCF7 breast, 73.3%. Further, the growth was 79.6% in the assay with HCT-116 colon, 103% in the assay with HCC-2998 colon and 109% in the assay with KM12 colon.

For `COc1cc2cc3cc4cc(OC)c(OC)cc4c(C)[n+]3cc2cc1OC` (tested in a mixture with another compound), the growth with RPMI-8226 leukemia is 43%; with OVCAR-8 ovarian it was 76.2%; in the assay with OVCAR-5 ovarian it was 104%; with OVCAR-4 ovarian, 83.8%; in the assay with SK-OV-3 ovarian, 107%; in the assay with OVCAR-3 ovarian, 65.9%. Also, the growth is 90.1% with HS 578T breast; 93.1% in the assay with NCI/ADR-RES ovarian; 91.7% in the assay on T-47D breast; 85.5% in the assay with BT-549 breast; 71% in the assay with MDA-MB-435 melanoma; 83.2% with SW-620 colon. Moreover, the growth with MCF7 breast is 67.6%; with HCC-2998 colon, 102%; in the assay on KM12 colon, 80.4%.

Consider `Cc1ncc(C(=O)Nc2ccc(CN3CCN(C)CC3)c(C(F)(F)F)c2)cc1C#Cc1cnc(NC2CC2)c2ncccc12`, for which the growth was -41.1% (active) in the assay with RPMI-8226 leukemia; -91.7% (active) in the assay on OVCAR-8 ovarian; -91.1% (active) in the assay on OVCAR-5 ovarian; -60.5% (active) in the assay on OVCAR-4 ovarian; 43.3% in the assay with SK-OV-3 ovarian; -90.4% (active) in the assay on OVCAR-3 ovarian. The growth with HS 578T breast is 43%; in the assay on NCI/ADR-RES ovarian, -41.9% (active); in the assay with BT-549 breast it was -91.7% (active); with MDA-MB-435 melanoma, -86.4% (active); in the assay with SW-620 colon, -74.3% (active); with MCF7 breast it was -76.8% (active). Further, the growth in the assay with HCT-116 colon was -90% (active); in the assay on HCC-2998 colon it was -54.4% (active); with KM12 colon, -82.6% (active).

For `CC(C)C(=O)c1ccc(Cl)s1`, the growth in the assay with OVCAR-8 ovarian was 102%; in the assay with OVCAR-5 ovarian, 105%; in the assay on OVCAR-4 ovarian it was 90.5%; in the assay with SK-OV-3 ovarian it was 101%; in the assay with IGROV1 ovarian, 96.2%; with OVCAR-3 ovarian, 106%. In addition, the growth is 100% in the assay with HS 578T breast; 104% with NCI/ADR-RES ovarian; 90.4% in the assay on T-47D breast; 104% with BT-549 breast; 106% in the assay on MDA-MB-435 melanoma; 107% in the assay with SW-620 colon. Further, the growth was 88.9% with MCF7 breast, 97% in the assay with HCT-116 colon, 99.7% with HCC-2998 colon and 100% in the assay with KM12 colon.

With `CN(CCC#N)c1ccc(/C=C(\C#N)c2cccc(C(F)(F)F)c2)cc1`, the growth in the assay on RPMI-8226 leukemia was 57.4%; in the assay with OVCAR-8 ovarian, 76.1%; in the assay on OVCAR-5 ovarian, 76.9%; with OVCAR-4 ovarian it was 68.3%; in the assay on SK-OV-3 ovarian, 98.1%; with OVCAR-3 ovarian, 69.4%. For the same molecule, the growth is 89.2% in the assay on HS 578T breast; 40.3% with NCI/ADR-RES ovarian; 56.7% with T-47D breast; 60.1% with BT-549 breast; 1.34% (active) in the assay with MDA-MB-435 melanoma; 40.4% with SW-620 colon. The growth in the assay on MCF7 breast is 34.2%; in the assay with HCT-116 colon, 57.6%; in the assay on HCC-2998 colon, 78.5%; with KM12 colon, 38.5%.

As for `COc1ccc(NC(=O)/C=C(C)/C=C/C=C(C)/C=C/C2=C(C)CCCC2(C)C)cc1`, the growth in the assay on RPMI-8226 leukemia was 43.9%; in the assay on OVCAR-8 ovarian, 37%; in the assay with OVCAR-5 ovarian, 94.8%; in the assay with OVCAR-4 ovarian, 80.1%; with SK-OV-3 ovarian it was 86.2%; with OVCAR-3 ovarian it was 66.5%. The growth was 87.9% with HS 578T breast; 80.1% with NCI/ADR-RES ovarian; 17.8% in the assay on T-47D breast; 96.2% in the assay with BT-549 breast; 95.7% in the assay on MDA-MB-435 melanoma; 69.3% with SW-620 colon. In addition, the growth with MCF7 breast was 73.7%; with HCC-2998 colon, 97.9%; in the assay with KM12 colon, 88.9%.

For the molecule `NC(N)=Nc1ccc(/C=C2\C=Cc3ccccc32)cc1`, the growth with OVCAR-8 ovarian was 71.7%; with OVCAR-5 ovarian it was 80.7%; in the assay with OVCAR-4 ovarian, 77.7%; in the assay on SK-OV-3 ovarian, 78.6%; in the assay on IGROV1 ovarian, 51.2%; with OVCAR-3 ovarian, 72.9%. The growth in the assay on HS 578T breast was 81.3%; in the assay on NCI/ADR-RES ovarian, 80.9%; with T-47D breast, 50.6%; in the assay with MDA-MB-435 melanoma, 21.6%; with MCF7 breast it was 25%; with HCT-116 colon, 47.5%. Moreover, the results for the growth with HCC-2998 colon and in the assay with KM12 colon were 62.6% and 15.2%, respectively.

With `C/C=C(/C)C(=O)OC1C=C(CO)C(=O)C(OC(=O)C2(C)OC2C)C1C(C)C` (stereo not drawn), the growth is -37.4% (active) with RPMI-8226 leukemia; 4.08% (active) in the assay on OVCAR-8 ovarian; -40% (active) in the assay on OVCAR-5 ovarian; 13.6% in the assay on OVCAR-4 ovarian; 44.3% in the assay on SK-OV-3 ovarian; -31.2% (active) with IGROV1 ovarian. The growth was -46.9% (active) with OVCAR-3 ovarian; 30.9% in the assay with HS 578T breast; 6.41% (active) in the assay with NCI/ADR-RES ovarian; -7.25% (active) in the assay on BT-549 breast; -31.8% (active) in the assay with MDA-MB-435 melanoma; -26.8% (active) in the assay with SW-620 colon. The growth in the assay with MCF7 breast is 8.26% (active); with HCT-116 colon, -58.9% (active); with HCC-2998 colon, -87.6% (active); in the assay with KM12 colon, -56.3% (active).
